How the values were obtained:
ETS1 [1] = biological target: T1, ETS1 (UniProt P14921); assay: ETS1 binding intensity (PBM fluorescence), ETS1 alone (arbitrary fluorescence units); higher = stronger binding; conditions: ETS1 concentration 1 nM; RUNX1 concentration 0 nM
T1 sequence: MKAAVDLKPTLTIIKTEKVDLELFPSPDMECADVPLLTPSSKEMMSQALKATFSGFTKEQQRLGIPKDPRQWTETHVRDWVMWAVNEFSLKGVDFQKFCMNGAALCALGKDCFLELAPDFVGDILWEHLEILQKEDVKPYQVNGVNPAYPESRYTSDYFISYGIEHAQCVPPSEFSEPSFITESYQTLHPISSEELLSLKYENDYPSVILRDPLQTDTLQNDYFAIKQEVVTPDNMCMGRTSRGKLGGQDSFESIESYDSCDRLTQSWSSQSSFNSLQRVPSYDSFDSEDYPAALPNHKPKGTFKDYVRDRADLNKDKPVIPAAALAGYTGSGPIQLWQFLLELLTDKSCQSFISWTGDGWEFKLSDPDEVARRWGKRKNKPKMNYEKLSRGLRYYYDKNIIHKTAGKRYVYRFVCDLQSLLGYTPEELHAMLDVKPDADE

ETS1 [2] = biological target: T1, ETS1; assay: ETS1 binding intensity (PBM fluorescence) in presence of RUNX1, normalised to ETS1-only experiment (arbitrary fluorescence units); higher = stronger binding; conditions: ETS1 concentration 1 nM; RUNX1 concentration 25 nM

Sequence: CAGCAAGCGTCCAGGAAGTGTGTGGGGGAGGTGTGG
- ETS1 binding intensity (ETS1 [1]): 2010
- ETS1 binding intensity (ETS1 [2]): 1920

Sequence: CAGGGAAGTTCGAACTGGGCGGGGCCCACCGCAGTT
- ETS1 binding intensity (ETS1 [1]): 336
- ETS1 binding intensity (ETS1 [2]): 488

Sequence: AAAGGGCAGACTTCCCTGCCCACATCTCTGCTCCTG
- ETS1 binding intensity (ETS1 [1]): 462
- ETS1 binding intensity (ETS1 [2]): 359

Sequence: TGCCGGAAGCCCGCCAGGCACAGGACCCGCAGGGGT
- ETS1 binding intensity (ETS1 [1]): 588
- ETS1 binding intensity (ETS1 [2]): 545

Sequence: GGAAAGCGGAAGAAAAAAGCAAGATGGGACCGCAAG
- ETS1 binding intensity (ETS1 [1]): 445
- ETS1 binding intensity (ETS1 [2]): 928

Sequence: TGAATCATGACAGAGGAAGTGTGGTTCTGTGATTAC
- ETS1 binding intensity (ETS1 [1]): 1760
- ETS1 binding intensity (ETS1 [2]): 2090

Sequence: TCCTAGCCATTTCCTATCCACCCTGTGGCTAATTTG
- ETS1 binding intensity (ETS1 [1]): 437
- ETS1 binding intensity (ETS1 [2]): 476

Sequence: CGTTTCCTGTGGCTGCAGCTCTCCCCACCCACACAC
- ETS1 binding intensity (ETS1 [1]): 829
- ETS1 binding intensity (ETS1 [2]): 781

Sequence: ATTCTGCATCCTGTGCTCTTTCCATGAGACCACAAA
- ETS1 binding intensity (ETS1 [1]): 448
- ETS1 binding intensity (ETS1 [2]): 754

Sequence: TTACACCCAAGGGATGTTGTTTGTGGGGGGCGGGGT
- ETS1 binding intensity (ETS1 [1]): 445
- ETS1 binding intensity (ETS1 [2]): 490

Sequence: TGGTTAAGCAGTGCAGGATGTGGGCTGCACTGCTAA
- ETS1 binding intensity (ETS1 [1]): 2590
- ETS1 binding intensity (ETS1 [2]): 3930

Sequence: GGGCAGCATCCTGTGCCTGCTTCTCTTACCCACATC
- ETS1 binding intensity (ETS1 [1]): 494
- ETS1 binding intensity (ETS1 [2]): 453

Sequence: GCAAACGGAAGAGAGGAACGAAGGCCGCAGAGCTTG
- ETS1 binding intensity (ETS1 [1]): 486
- ETS1 binding intensity (ETS1 [2]): 481

Sequence: GAAACTTCTCAAGGAAATAGCTGTGGTAAACAATAC
- ETS1 binding intensity (ETS1 [1]): 725
- ETS1 binding intensity (ETS1 [2]): 1730

Sequence: AGCCGGAGGCGGAAGGAGCAGCGCTACCGCAGCGTC
- ETS1 binding intensity (ETS1 [1]): 639
- ETS1 binding intensity (ETS1 [2]): 1130

Sequence: GTATTTATTTCCTCTTCGAAGAAATGCGGGGGTGCC
- ETS1 binding intensity (ETS1 [1]): 473
- ETS1 binding intensity (ETS1 [2]): 438

Sequence: GTGCCACTGAGAGGAAGGGGGCAACCACAGTGGGAG
- ETS1 binding intensity (ETS1 [1]): 367
- ETS1 binding intensity (ETS1 [2]): 590

Sequence: GCGATACGAGACTTCCTGCGGGCTCGTGACATCAGC
- ETS1 binding intensity (ETS1 [1]): 518
- ETS1 binding intensity (ETS1 [2]): 650

Sequence: CAGTCAGACGGAAGCCCGGCTTCTGTGGTGCCTGCC
- ETS1 binding intensity (ETS1 [1]): 459
- ETS1 binding intensity (ETS1 [2]): 473

Sequence: TGGGGTGGGGTGGGAAGTGCCAGCGGTCTGGGTGTC
- ETS1 binding intensity (ETS1 [1]): 537
- ETS1 binding intensity (ETS1 [2]): 486

Sequence: CGGGGCATGCCGGACGCTGTGGTCCTGAAGGCCTGG
- ETS1 binding intensity (ETS1 [1]): 536
- ETS1 binding intensity (ETS1 [2]): 423

Sequence: GGCTTTTCCGGGATCCCTTTCGCCTCATCACCGCAG
- ETS1 binding intensity (ETS1 [1]): 522
- ETS1 binding intensity (ETS1 [2]): 301

Sequence: CTTTCGCTTCCTTTCCCCGCCTCTTAGTCCCGCAGA
- ETS1 binding intensity (ETS1 [1]): 464
- ETS1 binding intensity (ETS1 [2]): 363

Sequence: CCGCCCTCCACCGAGTTCCGGCCACAGAGCGGGCCC
- ETS1 binding intensity (ETS1 [1]): 536
- ETS1 binding intensity (ETS1 [2]): 547

Sequence: CAGCCCTAGCGAGTTTCCTGCGGGGAAGGGCATTCC
- ETS1 binding intensity (ETS1 [1]): 537
- ETS1 binding intensity (ETS1 [2]): 480

Sequence: CTTGCTCCCCACTTCCTACCACATTCAATGCCCGGA
- ETS1 binding intensity (ETS1 [1]): 523
- ETS1 binding intensity (ETS1 [2]): 558

Sequence: CTGAGGCGCGCCGGAAGGGCTAGCGGTCCCAGCATA
- ETS1 binding intensity (ETS1 [1]): 1280
- ETS1 binding intensity (ETS1 [2]): 1430

Sequence: CCCCAGGTTGCTTCCGTTCTGGGAACCGCGTCCTCG
- ETS1 binding intensity (ETS1 [1]): 1190
- ETS1 binding intensity (ETS1 [2]): 984

Sequence: GGAGCGACGGAAGCACCTGAAGCGGTCTTTCCCCGA
- ETS1 binding intensity (ETS1 [1]): 514
- ETS1 binding intensity (ETS1 [2]): 349

Sequence: GAGGAGGCTGAGGAGGAAGTGCGGTGGCTGTTCTGC
- ETS1 binding intensity (ETS1 [1]): 1290
- ETS1 binding intensity (ETS1 [2]): 1470

Sequence: AATTGTCAATGGCAGGAAGCCACCACATGAAGAGAT
- ETS1 binding intensity (ETS1 [1]): 1290
- ETS1 binding intensity (ETS1 [2]): 1650

Sequence: GGATGGCGGAAGAGGCGGCTGAGGCCGCAGGACGTG
- ETS1 binding intensity (ETS1 [1]): 4630
- ETS1 binding intensity (ETS1 [2]): 4800

Sequence: GTGCGGAAGCGCGCCAAGGCACGTGACCGCTTCTGT
- ETS1 binding intensity (ETS1 [1]): 381
- ETS1 binding intensity (ETS1 [2]): 475

Sequence: GTCCCCCGGAACCGTCTCCTCCCCCGCACGCGCCGC
- ETS1 binding intensity (ETS1 [1]): 516
- ETS1 binding intensity (ETS1 [2]): 433

Sequence: ACGTAGACAGGAAAGTAATGTGGTTCAGGACTGAGT
- ETS1 binding intensity (ETS1 [1]): 746
- ETS1 binding intensity (ETS1 [2]): 766

Sequence: TGCCCAGTACTTCCTCTTGTGGGGGAGCACAACTTG
- ETS1 binding intensity (ETS1 [1]): 569
- ETS1 binding intensity (ETS1 [2]): 424

Sequence: GCTGTAGGAAATGTTATTCGCCGCGGTCAGGACAGG
- ETS1 binding intensity (ETS1 [2]): 710

Sequence: CTGCTTCGGCCCGGCTTCCGCCCACAGTCAACTGCC
- ETS1 binding intensity (ETS1 [2]): 694

Sequence: CTTCAGGGGTGGGGCTTCCTGCCGCAGAGCCGCCTT
- ETS1 binding intensity (ETS1 [2]): 557

Sequence: TTGGTGGCTTCCTGCCCAGGAGACCACACCCAGCTT
- ETS1 binding intensity (ETS1 [2]): 486

Sequence: GGCCGGAAGCGCTCTCGTTGGCCCTGCGGCGCTGGA
- ETS1 binding intensity (ETS1 [2]): 2800

Sequence: GCGCCATTTCCGCTGCGCAAGGCACCACAGGCCCTG
- ETS1 binding intensity (ETS1 [2]): 943

Sequence: GCTTTGCAGTTTCCTCTATGGAACACCACACACAGT
- ETS1 binding intensity (ETS1 [2]): 499

Sequence: CAGCTTCCGGGCTAATTAGCAGTCGCGGTGTGCCGC
- ETS1 binding intensity (ETS1 [2]): 450

Sequence: CTCTTCTCAGGAAGGGGCTGTGGGATGTAGGATTCC
- ETS1 binding intensity (ETS1 [2]): 610

Sequence: GCTGCGCAGAGGAAACCAGGCTTGTTGGTTTTCATG
- ETS1 binding intensity (ETS1 [2]): 457

Sequence: CAGCTAGAGGAAGCGCTTCGCCCGCGAACCACAGGG
- ETS1 binding intensity (ETS1 [2]): 705

Sequence: GCCACCGTATTTCCGCGTTTTTCGCGGTAGGCGGGA
- ETS1 binding intensity (ETS1 [2]): 576

Sequence: CCACGCCCCCTCCTTCCGCTGCGGGAGATAGCCACT
- ETS1 binding intensity (ETS1 [2]): 751

Sequence: CGTTATTTCCGGGGCTGGGTTAACGCAGCGGTTCCA
- ETS1 binding intensity (ETS1 [2]): 692

Sequence: CTTCTCGCGGAAGCGGCACAAGCCGCAGTACAGCGC
- ETS1 binding intensity (ETS1 [2]): 495
